Potency data for 18 compounds are collected here from PubChem BioAssay (NCATS).

Structures are written as SMILES. Records with an inconclusive call do not appear. Activity calls are given as the source filed them. Calls follow the shape of the dose curve; as a rule, active = well fitted curve in the direction sought with a large enough effect; inconclusive = small, poorly fitted or top-dose-only effect, or another doubt; inactive = no such curve, though single readings can be large; an effect the other way counts as inactive or inconclusive.

Assay [1] in a line: qHTS of pediatric cancer cell lines to identify multiple opportunities for drug repurposing: Primary screen for BT-37 cells (AID 1347094). Also: potency is read from the fitted curve at half-maximal effect. The method, boiled down: (§1)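 Luminescence from CellTiter-Glo served as readout of metabolically active cells after 48 h compound exposure. Titrations: MIPE 11-point, from 0.78 nM; NPC 8-point, from 0.59 nM (final). Concentration-response curves came straight from the primary screen.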
Background: Quantitative high-throughput screening tests each substance at several concentrations.

A short description of assay [2]: qHTS of pediatric cancer cell lines to identify multiple opportunities for drug repurposing: Primary screen for U-2 OS cells (AID 1347096). Also: nearly all actives have a fitted effect of over 50% in size. Also: potency is read from the fitted curve at half-maximal effect. The gist of the method:
(§2)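 Cells (500-1,000/well) rested 5 h, then received compounds for 48 h; metabolically active cells were measured by CellTiter-Glo luminescence. Final concentrations spanned up to 46 µM (MIPE, 11-point) or 0.59 nM-46 µM (NPC, 8-point) in primary screens, 11-point in follow-ups.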

Assay [3] in a line: qHTS of pediatric cancer cell lines to identify multiple opportunities for drug repurposing: Primary screen for Saos-2 cells (AID 1347097). Also: nearly all actives have a fitted effect of over 40% in size. Also: potency is read from the fitted curve at half-maximal effect. The gist of the method:
as §1

Assay [4] can be described thus: qHTS of pediatric cancer cell lines to identify multiple opportunities for drug repurposing: Primary screen for NB1643 cells (AID 1347099). Also: nearly all actives have a fitted effect of over 50% in size. Also: potency is read from the fitted curve at half-maximal effect. The gist of the method:
as §1

Assay [5] is described as follows: qHTS of pediatric cancer cell lines to identify multiple opportunities for drug repurposing: Primary screen for LAN-5 cells (AID 1347100). Also: potency is read from the fitted curve at half-maximal effect. The method, boiled down:
as §2

The nature of assay [6]: qHTS of pediatric cancer cell lines to identify multiple opportunities for drug repurposing: Primary screen for Rh18 cells (AID 1347102). Also: nearly all actives have a fitted effect of over 65% in size. The method, boiled down: as §2
Assay [7] is described as follows: qHTS of pediatric cancer cell lines to identify multiple opportunities for drug repurposing: Primary screen for OHS-50 cells (AID 1347103). Also: nearly all actives have a fitted effect of over 40% in size. Also: potency is read from the fitted curve at half-maximal effect. The method, boiled down:
as §2

The nature of assay [8]: qHTS of pediatric cancer cell lines to identify multiple opportunities for drug repurposing: Primary screen for RD cells (AID 1347104). Also: nearly all actives have a fitted effect of over 55% in size. Also: potency is read from the fitted curve at half-maximal effect. The method, boiled down:
as §1

Assay [9] in a line: qHTS of pediatric cancer cell lines to identify multiple opportunities for drug repurposing: Primary screen for Rh30 cells (AID 1347107). Also: series mostly up to about 46 µM; nearly all actives have a fitted effect of over 75% in size. The gist of the method:
as §2

A short description of assay [10]: qHTS of pediatric cancer cell lines to identify multiple opportunities for drug repurposing: Primary screen for Rh41 cells (AID 1347108). Also: nearly all actives have a fitted effect of over 70% in size. Also: potency is read from the fitted curve at half-maximal effect. The method, boiled down:
as §1

Assay [11] in a line: qHTS of pediatric cancer cell lines to identify multiple opportunities for drug repurposing: Primary screen for SK-N-SH cells (AID 1347098). Also: nearly all actives have a fitted effect of over 65% in size. Also: potency is read from the fitted curve at half-maximal effect. The method, boiled down: as §2
Assay [12] is described as follows: qHTS of pediatric cancer cell lines to identify multiple opportunities for drug repurposing: Primary screen for BT-12 cells (AID 1347101). Also: nearly all actives have a fitted effect of over 25% in size. Also: potency is read from the fitted curve at half-maximal effect. The gist of the method:
as §2

The nature of assay [13]: qHTS of pediatric cancer cell lines to identify multiple opportunities for drug repurposing: Primary screen for MG 63 (6-TG R) cells (AID 1347105). Also: nearly all actives have a fitted effect of over 50% in size. The gist of the method: as §1
A short description of assay [14]: qHTS of pediatric cancer cell lines to identify multiple opportunities for drug repurposing: Primary screen for control Hh wild type fibroblast cells (AID 1347106).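 Also: series mostly up to about 46 µM; a drop in luminescence marks cytotoxicity and a rise apparent proliferation; nearly all actives have a fitted effect of over 55% in size.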 The gist of the method: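 Cells (500-1,000/well) in growth media were settled 5 h at 37 degrees C, then given compounds for 48 h. Viability was read as CellTiter-Glo luminescence. Primary runs used MIPE at 11 points (0.78 nM-46 µM) and NPC at 8 points (0.59 nM-46 µM); follow-ups used 11 points.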

A short description of assay [15]: qHTS of pediatric cancer cell lines to identify multiple opportunities for drug repurposing: Confirmatory screen for A673 cells (AID 1347110).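 Also: potency is read from the fitted curve at half-maximal effect; cells exposed to compound for 48 h before the viability read; nearly all actives have a fitted effect of over 65% in size.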 The gist of the method: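 A673 cells seeded at 500-1,000 cells/well, rested 5 h, then dosed; primary MIPE 11-point (0.78 nM to 46 µM), NPC (0.59 nM to 46 µM); confirmatory 11-point. CellTiter-Glo luminescence after 48 h.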

Assay [16] can be described thus: qHTS of pediatric cancer cell lines to identify multiple opportunities for drug repurposing: Confirmatory screen for SK-N-MC cells (AID 1347111).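 Also: potency is read from the fitted curve at half-maximal effect; cells exposed to compound for 48 h before the readout; nearly all actives have a fitted effect of over 70% in size.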 The method, boiled down:
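Seed 500-1,000 cells/well; rest 5 h at 37 degrees C. Pin-transfer compounds, 11-point titration. Incubate 48 h. Add CellTiter-Glo, 15 min RT, read luminescence.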

Assay [17] can be described thus: qHTS of pediatric cancer cell lines to identify multiple opportunities for drug repurposing: Confirmatory screen for BT-12 cells (AID 1347112). Also: nearly all actives have a fitted effect of over 55% in size. The method, boiled down: as §2
Assay [18] is described as follows: qHTS of pediatric cancer cell lines to identify multiple opportunities for drug repurposing: Confirmatory screen for LAN-5 cells (AID 1347113). Also: nearly all actives have a fitted effect of over 65% in size. The gist of the method:
as §2

Consider `COc1cccc([C@@H](C)NCCCc2ccccc2Cl)c1`, for which the Potency entry in assay [1], in assay [2], in assay [3], in assay [5], in [6] and in assay [7] was “inactive” throughout. Also, the Potency result in assay [8], in assay [9] and in assay [10] was “inactive” each time. In addition, the Potency in assay [4] was 20.9 µM (active).
In the case of `Cc1c[nH]c(C=C2C(=O)Nc3ccccc32)c1CCC(=O)O`, the Potency entry in assay [1], in [2], in assay [12], in [8] and in assay [13] was “inactive” each time. Moreover, the Potency in [11] is 24.1 µM (active); in assay [5], 18.7 µM (active).
In the case of `CC1=C(/C=C/C(C)=C/C=C/C(C)=C/C(=O)Nc2ccc(O)cc2)C(C)(C)CCC1`, the Potency is 15.5 µM (active) in assay [1]; 26.6 µM (active) in [2]; 23.7 µM (active) in assay [3]; 7.77 µM (active) in [12]; 15.5 µM (active) in assay [7]; 26.6 µM (active) in assay [8]. Also, in assay [14], the Potency result was “inactive”.
Regarding `N#C[C@H]1C[C@H]2C[C@@H]2N1C(=O)[C@@H](N)C12CC3CC(CC(O)(C3)C1)C2`, the Potency result in [1], in assay [2], in assay [12], in [6], in assay [7] and in assay [8] was “inactive” in each case. Besides, the Potency result in assay [14] and in assay [10] was “inactive” throughout. Also, the Potency in assay [11] is 24.1 µM (active).
As to `CC(C)C(C)C=CC(C)C1CCC2C3=CC=C4CC(O)CCC4(C)C3CCC21C` (stereo not given), the Potency result in assay [1], in [2], in assay [3], in [4], in assay [5] and in assay [12] was “inactive” throughout. Moreover, the Potency entry in assay [6], in assay [7], in assay [8], in assay [14], in assay [9] and in assay [10] was “inactive” in each case.
For the compound `CC(C)(C)COc1ccc(-n2cc(C(=O)O)cn2)cc1C#N`, the Potency entry in assay [1], in assay [2], in assay [3], in assay [5], in assay [12] and in assay [6] was “inactive” in each case. In addition, the Potency result in assay [8], in [13], in [14], in assay [9] and in assay [10] was “inactive” in each case.
For the compound `CC=CC(=O)N(CC)c1ccccc1C`, the Potency in assay [1] is 30.6 µM (active). The Potency entry in assay [2], in assay [3], in assay [6], in [7], in assay [13] and in assay [14] was “inactive” in each case. In addition, the Potency entry in assay [9] and in assay [10] was “inactive” each time.
For `CCC(=O)O[C@]1(C(=O)CO)CC[C@H]2[C@@H]3CCC4=CC(=O)CC[C@]4(C)[C@@H]3CC[C@@]21C`, the Potency result in assay [1], in assay [2], in [3], in [11], in assay [5] and in [12] was “inactive” in each case. Moreover, the Potency entry in assay [6], in [8], in assay [14] and in assay [9] was “inactive” in each case.
For `O=C(O)[C@H]1O[C@H](Oc2cc3oc(-c4ccccc4)cc(=O)c3c(O)c2O)[C@H](O)[C@@H](O)[C@H]1O`, the Potency entry in assay [1], in assay [2], in assay [11], in assay [5], in [12] and in assay [8] was “inactive” each time. The Potency result in assay [13] and in [14] was “inactive” in each case. For the same compound, the Potency in [4] was 0.118 µM (active).
With `CC[C@@]1(O)C[C@H](O[C@H]2C[C@H](N(C)C)[C@H](O[C@H]3C[C@H](O)[C@H](O[C@H]4CCC(=O)[C@H](C)O4)[C@H](C)O3)[C@H](C)O2)c2c(cc3c(c2O)C(=O)c2c(O)cccc2C3=O)[C@@H]1C(=O)OC`, the Potency in assay [1] is 0.385 µM (active); in assay [3] it was 16.6 µM (active). For the same compound, the Potency result in [2], in assay [6], in assay [7], in assay [8], in [13] and in [14] was “inactive” each time. Further, the Potency result in assay [9] is “inactive”.
Regarding `C=C1C(=O)OC2C=C(C)CCC=C(C)CCC12` (stereo not given), the Potency result in [1], in assay [2], in assay [6], in assay [7], in [13] and in assay [14] was “inactive” throughout. Also, the Potency was 33.2 µM (active) in [3] and 23.5 µM (active) in assay [5].
For `CS(=O)c1ccc(-c2nc(-c3ccc(F)cc3)c(-c3ccncc3)[nH]2)cc1` (stereo not given), the Potency in [1] is 17.7 µM (active); in assay [3], 10.8 µM (active); in [12], 44.4 µM (active); in assay [7], 44.4 µM (active); in assay [8], 42.9 µM (active). In addition, the Potency result in assay [2], in [6] and in assay [14] was “inactive” throughout.
`O=C1NC(=O)C(=Cc2cccc(C(F)(F)F)c2)S1`: the Potency entry in assay [1], in assay [2], in assay [3], in [11], in assay [5] and in assay [6] was “inactive” each time. In assay [8], the Potency result is “inactive”. In assay [10], the Potency is 23.5 µM (active).
As for `Cc1ccccc1C(C(=O)NC1CCCCC1)N(C(=O)Cn1ccnc1C)c1cccc(F)c1` (stereo not given), the Potency result in assay [1], in assay [2], in [11], in [4], in [12] and in assay [6] was “inactive” in each case. For the same compound, the Potency result in assay [13], in [14] and in assay [9] was “inactive” throughout.
For `COC1CCC(N(C(=O)C2CCC(C)CC2)c2cc(C3=CCCCC3)sc2C(=O)O)CC1` (stereo not given), the Potency result in assay [1], in [2], in [3], in [11], in assay [12] and in [6] was “inactive” throughout. Also, the Potency result in [7], in [14] and in assay [9] was “inactive” throughout. Further, the Potency in [4] is 23.5 µM (active).
In the case of `CCc1ccc(C=C2SC(=S)NC2=O)cc1`, the Potency entry in [1], in assay [2], in [11], in assay [12], in assay [6] and in [8] was “inactive” throughout. In addition, the Potency result in assay [13], in [14] and in [9] was “inactive” throughout. Further, the Potency in assay [4] was 23.5 µM (active).
`Cn1cc(C=C2C(=O)Nc3cccnc32)c2ccccc21`: the Potency result in assay [1], in assay [2], in [3], in [11], in assay [12] and in assay [6] was “inactive” in each case. Besides, the Potency result in assay [13], in assay [14] and in assay [9] was “inactive” in each case.
On to `OC[C@H]1O[C@@H](n2cnc3c2NC=NC[C@@H]3O)C[C@H]1O`, for which the Potency result in assay [1], in assay [2], in assay [3], in [5], in assay [12] and in [6] was “inactive” in each case. Further, the Potency result in assay [7], in assay [8], in assay [13], in assay [14], in assay [10] and in [17] was “inactive” throughout. Also, the Potency entry in assay [18] is “inactive”. Further, the Potency in assay [15] was 1.04 µM (active); in assay [16] it was 8.27 µM (active).
